The supplement of paper PMC8728848
About 410 targets per protein were measured; listed, in parts, are those with the strongest signals and a random draw of the rest.

Key:
Assay in all cases: glycan array binding signal (z-score within array); higher = stronger binding
Conditions in all cases: glycan notation: IUPAC condensed, linker removed
[1] = target: Fuc(a1-2)[GalNAc(a1-3)]Gal(b1-4)GlcNAc(b1-6)GalNAc
Outline: (§1)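 From the Consortium for Functional Glycomics database, 3228 arrays were curated, keeping only those whose protein sequence was available. Binding is given as a within-array Z-score averaged across arrays sharing a protein sequence and across linkers. Negative Z-scores can be read as non-binding.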

Fuc(a1-3)GlcNAc = target: Fuc(a1-3)GlcNAc
Outline: as §1

[2] = target: Fuc(a1-3)[Gal(b1-4)]Glc6S
Outline: as §1

[3] = target: Gal(a1-3)Gal(b1-3)GlcNAc(b1-3)GalNAc
Outline: as §1

[4] = target: Gal(a1-3)Gal(b1-4)GlcNAc(b1-6)GalNAc
Outline: as §1

[5] = target: Gal(a1-3)Gal(b1-4)[Fuc(a1-3)]GlcNAc(b1-2)Man(a1-3)[Gal(a1-3)Gal(b1-4)[Fuc(a1-3)]GlcNAc(b1-2)Man(a1-6)]Man(b1-4)GlcNAc(b1-4)GlcNAc
Outline: as §1

Gal(a1-3)GalNAc = target: Gal(a1-3)GalNAc
Outline: as §1

Gal(b1-3)Gal(b1-4)GlcNAc = target: Gal(b1-3)Gal(b1-4)GlcNAc
Outline: as §1

[6] = target: Gal(b1-3)GalNAc(a1-3)[Fuc(a1-2)]Gal(b1-4)Glc
Outline: as §1

[7] = target: Gal(b1-3)GlcNAc(b1-2)[Gal(b1-3)GlcNAc(b1-6)]Man(a1-6)[Gal(b1-3)GlcNAc(b1-2)Man(a1-3)]Man(b1-4)GlcNAc(b1-4)GlcNAc
Outline: as §1

[8] = target: Gal(b1-3)GlcNAc(b1-3)GalNAc
Outline: as §1

[9] = target: Gal(b1-4)GalNAc(a1-3)[Fuc(a1-2)]Gal(b1-4)GlcNAc
Outline: as §1

Gal(b1-4)GlcNAc(b1-2)Man = target: Gal(b1-4)GlcNAc(b1-2)Man
Outline: as §1

[10] = target: Gal(b1-4)GlcNAc(b1-2)Man(a1-3)[Gal(b1-4)GlcNAc(b1-2)Man(a1-6)]Man(b1-4)GlcNAc(b1-4)[Fuc(a1-6)]GlcNAc
Outline: as §1

[11] = target: Gal(b1-4)GlcNAc(b1-2)Man(a1-6)Man(b1-4)GlcNAc(b1-4)GlcNAc
Outline: as §1

[12] = target: Gal(b1-4)GlcNAc(b1-3)Gal(b1-4)Glc
Outline: as §1

[13] = target: Gal(b1-4)GlcNAc(b1-3)Gal(b1-4)GlcNAc(b1-2)Man(a1-3)[Gal(b1-4)GlcNAc(b1-3)Gal(b1-4)GlcNAc(b1-2)Man(a1-6)]Man(b1-4)GlcNAc(b1-4)GlcNAc
Outline: as §1

[14] = target: Gal(b1-4)GlcNAc(b1-3)Gal(b1-4)GlcNAc(b1-2)Man(a1-3)[Gal(b1-4)GlcNAc(b1-3)Gal(b1-4)GlcNAc(b1-2)Man(a1-6)]Man(b1-4)GlcNAc(b1-4)[Fuc(a1-6)]GlcNAc
Outline: as §1

[15] = target: Gal(b1-4)GlcNAc(b1-3)Gal(b1-4)GlcNAc(b1-3)Gal(b1-4)GlcNAc(b1-2)Man(a1-3)[Gal(b1-4)GlcNAc(b1-3)Gal(b1-4)GlcNAc(b1-3)Gal(b1-4)GlcNAc(b1-2)Man(a1-6)]Man(b1-4)GlcNAc(b1-4)GlcNAc
Outline: as §1

[16] = target: Gal(b1-4)GlcNAc(b1-3)Gal(b1-4)GlcNAc(b1-3)[Gal(b1-4)GlcNAc(b1-3)Gal(b1-4)GlcNAc(b1-6)]GalNAc
Outline: as §1

[17] = target: Gal(b1-4)GlcNAc(b1-3)Gal(b1-4)GlcNAc(b1-6)[Gal(b1-3)]GalNAc
Outline: as §1

[18] = target: Gal(b1-4)GlcNAc(b1-3)[Fuc(a1-3)GlcNAc(b1-6)]Gal(b1-4)Glc
Outline: as §1

Gal6S(b1-3)GlcNAc = target: Gal6S(b1-3)GlcNAc
Outline: as §1

Glc(a1-4)Glc = target: Glc(a1-4)Glc
Outline: as §1

[19] = target: GlcA3S(b1-3)Gal(b1-4)GlcNAc(b1-2)Man
Outline: as §1

[20] = target: GlcNAc(b1-3)Gal(b1-4)GlcNAc(b1-3)Gal(b1-4)GlcNAc(b1-2)Man(a1-3)[GlcNAc(b1-3)Gal(b1-4)GlcNAc(b1-3)Gal(b1-4)GlcNAc(b1-2)Man(a1-6)]Man(b1-4)GlcNAc(b1-4)GlcNAc
Outline: as §1

[21] = target: GlcNAc(b1-3)Gal(b1-4)GlcNAc(b1-3)Gal(b1-4)GlcNAc(b1-3)Gal(b1-4)GlcNAc(b1-2)[GlcNAc(b1-3)Gal(b1-4)GlcNAc(b1-3)Gal(b1-4)GlcNAc(b1-3)Gal(b1-4)GlcNAc(b1-6)]Man(a1-6)[GlcNAc(b1-3)Gal(b1-4)GlcNAc(b1-3)Gal(b1-4)GlcNAc(b1-3)Gal(b1-4)GlcNAc(b1-2)Man(a1-3)]Man(b1-4)GlcNAc(b1-4)[Fuc(a1-6)]GlcNAc
Outline: as §1

Kdn(a2-3)Gal(b1-4)Glc = target: Kdn(a2-3)Gal(b1-4)Glc
Outline: as §1

[22] = target: Man(a1-3)[Man(a1-6)]Man(a1-6)[Man(a1-2)Man(a1-3)]Man(b1-4)GlcNAc(b1-4)GlcNAc
Outline: as §1

[23] = target: Neu5Ac(a2-3)Gal(b1-3)GlcNAc(b1-2)Man(a1-3)[GlcNAc(b1-4)][Neu5Ac(a2-3)Gal(b1-3)GlcNAc(b1-2)Man(a1-6)]Man(b1-4)GlcNAc(b1-4)GlcNAc
Outline: as §1

[24] = target: Neu5Ac(a2-3)Gal(b1-3)[GlcNAc(b1-6)]GalNAc
Outline: as §1

[25] = target: Neu5Ac(a2-3)Gal(b1-4)GlcNAc(b1-2)Man(a1-3)[Neu5Ac(a2-6)Gal(b1-4)GlcNAc(b1-2)Man(a1-6)]Man(b1-4)GlcNAc(b1-4)GlcNAc
Outline: as §1

[26] = target: Neu5Ac(a2-3)Gal(b1-4)GlcNAc(b1-3)Gal(b1-4)GlcNAc(b1-2)Man(a1-3)[Neu5Ac(a2-3)Gal(b1-4)GlcNAc(b1-3)Gal(b1-4)GlcNAc(b1-2)Man(a1-6)]Man(b1-4)GlcNAc(b1-4)GlcNAc
Outline: as §1

[27] = target: Neu5Ac(a2-3)Gal(b1-4)GlcNAc(b1-3)Gal(b1-4)GlcNAc(b1-3)Gal(b1-4)GlcNAc(b1-2)Man(a1-3)[Neu5Ac(a2-3)Gal(b1-4)GlcNAc(b1-3)Gal(b1-4)GlcNAc(b1-3)Gal(b1-4)GlcNAc(b1-2)Man(a1-6)]GalNAc
Outline: as §1

[28] = target: Neu5Ac(a2-3)Gal(b1-4)GlcNAc(b1-3)[Neu5Ac(a2-3)Gal(b1-4)GlcNAc(b1-6)]GalNAc
Outline: as §1

[29] = target: Neu5Ac(a2-3)Gal(b1-4)GlcNAc(b1-6)[Gal(b1-3)]GalNAc
Outline: as §1

[30] = target: Neu5Ac(a2-3)Gal(b1-4)GlcNAc6S
Outline: as §1

[31] = target: Neu5Ac(a2-3)[GalNAc(b1-4)]Gal(b1-4)GlcNAc
Outline: as §1

[32] = target: Neu5Ac(a2-6)Gal(b1-4)GlcNAc(b1-3)Gal(b1-4)GlcNAc(b1-3)Gal(b1-4)GlcNAc(b1-2)Man(a1-3)[Neu5Ac(a2-6)Gal(b1-4)GlcNAc(b1-3)Gal(b1-4)GlcNAc(b1-3)Gal(b1-4)GlcNAc(b1-2)Man(a1-6)]GalNAc
Outline: as §1

[33] = target: Neu5Ac(a2-6)Gal(b1-4)GlcNAc(b1-3)Gal(b1-4)GlcNAc(b1-3)[Neu5Ac(a2-6)Gal(b1-4)GlcNAc(b1-3)Gal(b1-4)GlcNAc(b1-6)]GalNAc
Outline: as §1

[34] = target: Neu5Ac(a2-6)Gal(b1-4)GlcNAc(b1-3)Gal(b1-4)[Fuc(a1-3)]GlcNAc(b1-3)Gal(b1-4)[Fuc(a1-3)]GlcNAc
Outline: as §1

[35] = target: Neu5Ac(a2-8)Neu5Ac(a2-3)Gal(b1-4)Glc
Outline: as §1

[36] = target: Neu5Gc(a2-3)Gal(b1-4)GlcNAc(b1-3)Gal(b1-4)GlcNAc(b1-2)Man(a1-3)[Neu5Gc(a2-3)Gal(b1-4)GlcNAc(b1-3)Gal(b1-4)GlcNAc(b1-2)Man(a1-6)]Man(b1-4)GlcNAc(b1-4)GlcNAc
Outline: as §1

[37] = target: Neu5Gc(a2-3)Gal(b1-4)[Fuc(a1-3)]GlcNAc
Outline: as §1

[38] = target: Neu5Gc(a2-6)Gal(b1-4)GlcNAc
Outline: as §1

B1: ACA (Amaranthus caudatus) (protein)
chain: MAGLPVIMCLKSNNNQKYLRYQSDNIQQYGLLQFSADKILDPLAQFEVEPSKTYDGLVHIKSRYTNKYLVRWSPNHYWITASANEPDENKSNWACTLFKPLYVEEGNMKKVRLLHVQLGHYTQNYTVGGSFVSYLFAESSQIDTGSKDVFHVIDWKSIFQFPKRYVTFKGNNGKYLGVITINQLPCLQFGYDNLNDPKVAHEMFVTSNGTICIKSTYMNKFWRLSTDDWILVDGNDPRETNEAAALFRSDVHDFNVISLLNMQKTWFIKRFTSGKPGFINCMNAATQNVDETAILEIIELGSNN
- glycan array binding signal (z-score) [1]: -0.116
- glycan array binding signal (z-score) (Fuc(a1-3)GlcNAc): -0.103
- glycan array binding signal (z-score) [2]: 0.058
- glycan array binding signal (z-score) [3]: -0.395
- glycan array binding signal (z-score) [4]: -0.246
- glycan array binding signal (z-score) [5]: -0.878
- glycan array binding signal (z-score) (Gal(a1-3)GalNAc): 0.156
- glycan array binding signal (z-score) (Gal(b1-3)Gal(b1-4)GlcNAc): 0.13
- glycan array binding signal (z-score) [6]: -0.399
- glycan array binding signal (z-score) [7]: -0.184
- glycan array binding signal (z-score) [8]: 0.052
- glycan array binding signal (z-score) [9]: -0.471
- glycan array binding signal (z-score) (Gal(b1-4)GlcNAc(b1-2)Man): -0.376
- glycan array binding signal (z-score) [10]: 0.193
- glycan array binding signal (z-score) [11]: -0.378
- glycan array binding signal (z-score) [12]: -0.12
- glycan array binding signal (z-score) [13]: 4.74
- glycan array binding signal (z-score) [14]: 3.63
- glycan array binding signal (z-score) [15]: 5.84
- glycan array binding signal (z-score) [16]: 5.24
- glycan array binding signal (z-score) [17]: 3.84
- glycan array binding signal (z-score) [18]: 0.71
- glycan array binding signal (z-score) (Gal6S(b1-3)GlcNAc): -0.469
- glycan array binding signal (z-score) (Glc(a1-4)Glc): 0.351
- glycan array binding signal (z-score) [19]: -0.456
- glycan array binding signal (z-score) [20]: 3.43
- glycan array binding signal (z-score) [21]: 0.586
- glycan array binding signal (z-score) (Kdn(a2-3)Gal(b1-4)Glc): -0.204
- glycan array binding signal (z-score) [22]: 6.44
- glycan array binding signal (z-score) [23]: -0.413
- glycan array binding signal (z-score) [24]: -0.266
- glycan array binding signal (z-score) [25]: -0.42
- glycan array binding signal (z-score) [26]: 3.13
- glycan array binding signal (z-score) [27]: 9.87
- glycan array binding signal (z-score) [28]: 0.132
- glycan array binding signal (z-score) [29]: 0.029
- glycan array binding signal (z-score) [30]: -0.219
- glycan array binding signal (z-score) [31]: -0.069
- glycan array binding signal (z-score) [32]: 3.17
- glycan array binding signal (z-score) [33]: 4.69
- glycan array binding signal (z-score) [34]: 0.326
- glycan array binding signal (z-score) [35]: -0.424
- glycan array binding signal (z-score) [36]: 1.25
- glycan array binding signal (z-score) [37]: -0.167
- glycan array binding signal (z-score) [38]: -0.372
